About 83,000 compounds went through this panel and 20% of them were active in at least one assay; those are over-represented in the sample as a whole.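 Growth was measured after 48 h exposure to one concentration of compound in 96-well plates. Values under 10 count as active.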 Active and inactive are the calls of the source.
What was measured:
Experiment in all cases: NCI-60 one-dose screen, 48 h (100 = growth as untreated, 0 = no growth, -100 = all killed)
Conditions in all cases: 10 µM unless noted
SK-MEL-2 melanoma = test system: SK-MEL-2 melanoma
EKVX NSCLC = test system: EKVX NSCLC
SN12C renal = test system: SN12C renal
UO-31 renal = test system: UO-31 renal
TK-10 renal = test system: TK-10 renal
ACHN renal = test system: ACHN renal
CAKI-1 renal = test system: CAKI-1 renal
A498 renal = test system: A498 renal
CCRF-CEM leukemia = test system: CCRF-CEM leukemia
MOLT-4 leukemia = test system: MOLT-4 leukemia
SR leukemia = test system: SR leukemia
RPMI-8226 leukemia = test system: RPMI-8226 leukemia
OVCAR-8 ovarian = test system: OVCAR-8 ovarian
OVCAR-5 ovarian = test system: OVCAR-5 ovarian
OVCAR-4 ovarian = test system: OVCAR-4 ovarian
SK-OV-3 ovarian = test system: SK-OV-3 ovarian
IGROV1 ovarian = test system: IGROV1 ovarian
OVCAR-3 ovarian = test system: OVCAR-3 ovarian
HS 578T breast = test system: HS 578T breast
NCI/ADR-RES ovarian = test system: NCI/ADR-RES ovarian

Measured: growth

Cc1cc2nc(C(Cl)Cl)nc(-c3ccccc3)n2n1
inactive: SK-MEL-2 melanoma 110% | EKVX NSCLC 61% | SN12C renal 85.6% | UO-31 renal 75.1% | TK-10 renal 59.2% | ACHN renal 11.6% | CAKI-1 renal 35% | A498 renal 20.8% | CCRF-CEM leukemia 79.1% | MOLT-4 leukemia 53.1% | SR leukemia 20.6% | RPMI-8226 leukemia 63% | OVCAR-8 ovarian 49.6% | OVCAR-5 ovarian 78.8% | OVCAR-4 ovarian 33.2% | SK-OV-3 ovarian 60.6% | IGROV1 ovarian 71.4% | OVCAR-3 ovarian 36.9% | HS 578T breast 52.6% | NCI/ADR-RES ovarian 48.6%

CC1OC(C(=O)N2CCN(CCO)CC2)CC1COC1CCCCC1 (stereo not given)
inactive: SK-MEL-2 melanoma 107% [50 µM] | EKVX NSCLC 99.8% [50 µM] | SN12C renal 92.1% [50 µM] | UO-31 renal 70.4% [50 µM] | TK-10 renal 129% [50 µM] | ACHN renal 94.3% [50 µM] | CAKI-1 renal 85.3% [50 µM] | A498 renal 126% [50 µM] | CCRF-CEM leukemia 106% [50 µM] | MOLT-4 leukemia 97.1% [50 µM] | SR leukemia 88% [50 µM] | RPMI-8226 leukemia 96.3% [50 µM] | OVCAR-8 ovarian 99.2% [50 µM] | OVCAR-5 ovarian 104% [50 µM] | OVCAR-4 ovarian 104% [50 µM] | SK-OV-3 ovarian 97.9% [50 µM] | IGROV1 ovarian 98% [50 µM] | OVCAR-3 ovarian 96.7% [50 µM] | HS 578T breast 87.2% [50 µM] | NCI/ADR-RES ovarian 93% [50 µM]

COc1ccc(C2=NN(C=O)C(c3ccc(Oc4nc5c(c(=O)n(C)c(=O)n5C)n4C)c(OC)c3)C2)cc1 (stereo not given)
inactive: SK-MEL-2 melanoma 100% | EKVX NSCLC 91.8% | SN12C renal 53.8% | UO-31 renal 74% | TK-10 renal 104% | ACHN renal 84.8% | CAKI-1 renal 75.2% | A498 renal 85.5% | CCRF-CEM leukemia 80.5% | MOLT-4 leukemia 66.7% | SR leukemia 83.9% | RPMI-8226 leukemia 79.6% | OVCAR-8 ovarian 85.2% | OVCAR-5 ovarian 96.6% | OVCAR-4 ovarian 72.3% | SK-OV-3 ovarian 114% | IGROV1 ovarian 87.7% | OVCAR-3 ovarian 101% | HS 578T breast 89.6% | NCI/ADR-RES ovarian 63.4%

C=C(c1ccc(OC)c(/C=C/C(=O)c2cc(OC)c(OC)c(OC)c2)c1)c1cc(OC)c(OC)c(OC)c1
active: SK-MEL-2 melanoma 3.16% | SN12C renal -13.9% | UO-31 renal -85.6% | ACHN renal -79.9% | A498 renal -23.5% | SR leukemia 9.47% | OVCAR-8 ovarian 6.59% | OVCAR-5 ovarian -51.3% | OVCAR-3 ovarian -39.8% | NCI/ADR-RES ovarian -7.33%
inactive: EKVX NSCLC 15% | TK-10 renal 24.3% | CAKI-1 renal 24.6% | CCRF-CEM leukemia 17.9% | MOLT-4 leukemia 12% | RPMI-8226 leukemia 10.1% | OVCAR-4 ovarian 40% | SK-OV-3 ovarian 38.6% | IGROV1 ovarian 15.2% | HS 578T breast 96.5%

COc1ccc(S(=O)(=O)N(C)c2oc(-c3ccc(Cl)cc3)nc2C#N)cc1
inactive: SK-MEL-2 melanoma 85% | EKVX NSCLC 86.8% | SN12C renal 88.4% | UO-31 renal 72.2% | TK-10 renal 94.3% | ACHN renal 101% | CAKI-1 renal 75.6% | A498 renal 63.8% | CCRF-CEM leukemia 72.2% | MOLT-4 leukemia 59.4% | SR leukemia 29.3% | RPMI-8226 leukemia 69.7% | OVCAR-8 ovarian 96% | OVCAR-5 ovarian 94.6% | OVCAR-4 ovarian 76.4% | SK-OV-3 ovarian 91.2% | IGROV1 ovarian 77.7% | OVCAR-3 ovarian 82.2% | HS 578T breast 64.9% | NCI/ADR-RES ovarian 58.6%

C#CCOc1cccc(Nc2c(Cl)c(CCl)nc3ccc(Oc4ccccc4)cc23)c1
active: SN12C renal 5.93% | CCRF-CEM leukemia 9.4%
inactive: SK-MEL-2 melanoma 37.4% | EKVX NSCLC 76.5% | UO-31 renal 61.7% | TK-10 renal 76.5% | ACHN renal 63.5% | CAKI-1 renal 76.1% | A498 renal 99.7% | MOLT-4 leukemia 14% | SR leukemia 10.4% | RPMI-8226 leukemia 24.5% | OVCAR-8 ovarian 24.8% | OVCAR-5 ovarian 82.7% | OVCAR-4 ovarian 75% | SK-OV-3 ovarian 109% | IGROV1 ovarian 43.2% | OVCAR-3 ovarian 31.6% | HS 578T breast 74.9% | NCI/ADR-RES ovarian 60.2%

C=C(C)[C@@H]1CC[C@]2(C#N)CC[C@]3(C)[C@H](CC[C@@H]4[C@@]5(C)CCCNC(C)(C)[C@@H]5CC[C@]43C)[C@@H]12
inactive: SK-MEL-2 melanoma 110% | EKVX NSCLC 68.9% | SN12C renal 60.3% | UO-31 renal 71.8% | TK-10 renal 118% | ACHN renal 94.6% | CAKI-1 renal 62.2% | A498 renal 82.4% | CCRF-CEM leukemia 50.6% | MOLT-4 leukemia 40% | OVCAR-8 ovarian 82.7% | OVCAR-5 ovarian 88.6% | OVCAR-4 ovarian 72.4% | SK-OV-3 ovarian 118% | IGROV1 ovarian 46.4% | OVCAR-3 ovarian 70.1% | HS 578T breast 91.8% | NCI/ADR-RES ovarian 88.3%
active: SR leukemia -26% | RPMI-8226 leukemia -18.6%

CCOC(=O)C1=C(C)N(C)C(=O)N(C)C1c1ccccc1 (stereo not given)
inactive: SK-MEL-2 melanoma 106% | EKVX NSCLC 97.2% | SN12C renal 91.6% | UO-31 renal 78.7% | TK-10 renal 106% | ACHN renal 95.9% | CAKI-1 renal 90.6% | A498 renal 86.8% | CCRF-CEM leukemia 86.6% | MOLT-4 leukemia 104% | SR leukemia 125% | RPMI-8226 leukemia 99.4% | OVCAR-8 ovarian 104% | OVCAR-5 ovarian 84.1% | OVCAR-4 ovarian 103% | SK-OV-3 ovarian 93.9% | IGROV1 ovarian 110% | OVCAR-3 ovarian 99.1% | HS 578T breast 108% | NCI/ADR-RES ovarian 100%

CCN1C(=O)N(CC)C2C1NN=c1s/c(=C\c3ccc(F)cc3)c(=O)n12 (stereo not given)
inactive: SK-MEL-2 melanoma 55.3% | EKVX NSCLC 56.3% | SN12C renal 31.5% | UO-31 renal 41.7% | TK-10 renal 64.8% | ACHN renal 35.2% | CAKI-1 renal 33% | A498 renal 23.4% | MOLT-4 leukemia 14.3% | SR leukemia 11.1% | RPMI-8226 leukemia 21.3% | OVCAR-5 ovarian 33.1% | OVCAR-4 ovarian 46.4% | SK-OV-3 ovarian 37.2% | IGROV1 ovarian 23% | HS 578T breast 12.4%
active: CCRF-CEM leukemia 4.82% | OVCAR-8 ovarian 2.37% | OVCAR-3 ovarian -25.9% | NCI/ADR-RES ovarian 1.08%

O=c1ccc2c(ccc3ncccc32)o1
inactive: SK-MEL-2 melanoma 112% | EKVX NSCLC 118% | SN12C renal 106% | UO-31 renal 77.1% | TK-10 renal 105% | ACHN renal 95.6% | CAKI-1 renal 90% | A498 renal 81.8% | CCRF-CEM leukemia 104% | MOLT-4 leukemia 92.7% | SR leukemia 103% | RPMI-8226 leukemia 112% | OVCAR-8 ovarian 105% | OVCAR-5 ovarian 104% | OVCAR-4 ovarian 111% | SK-OV-3 ovarian 104% | IGROV1 ovarian 109% | OVCAR-3 ovarian 108% | HS 578T breast 108% | NCI/ADR-RES ovarian 106%

[2H]C([2H])([2H])Oc1ccc(/C=C/C(=O)/C=C(/C=C/c2ccc(OC([2H])([2H])[2H])c(OC([2H])([2H])[2H])c2OC([2H])([2H])[2H])OB(F)F)c(OC([2H])([2H])[2H])c1OC([2H])([2H])[2H]
active: CCRF-CEM leukemia -2.51% | SR leukemia 8.05% | OVCAR-8 ovarian 9.4%
inactive: SK-MEL-2 melanoma 94.9% | EKVX NSCLC 88.7% | SN12C renal 56.7% | UO-31 renal 38.8% | TK-10 renal 74.2% | ACHN renal 14.4% | CAKI-1 renal 48.6% | A498 renal 107% | MOLT-4 leukemia 23.8% | RPMI-8226 leukemia 18.9% | OVCAR-5 ovarian 91.1% | OVCAR-4 ovarian 65.2% | SK-OV-3 ovarian 103% | IGROV1 ovarian 57.1% | OVCAR-3 ovarian 14.5% | HS 578T breast 60% | NCI/ADR-RES ovarian 54.6%

COc1ccc(-c2cc(-c3ccc(Nc4nc(Nc5ccc(Cl)cc5)nc(Nc5ccc(Cl)cc5)n4)cc3)no2)cc1
inactive: SK-MEL-2 melanoma 58.1% | EKVX NSCLC 76.3% | SN12C renal 94% | UO-31 renal 65.3% | TK-10 renal 108% | ACHN renal 83.6% | CAKI-1 renal 83.3% | A498 renal 86.8% | CCRF-CEM leukemia 38.9% | RPMI-8226 leukemia 12.5% | OVCAR-8 ovarian 85.7% | OVCAR-5 ovarian 86% | OVCAR-4 ovarian 77.4% | SK-OV-3 ovarian 127% | IGROV1 ovarian 63.8% | OVCAR-3 ovarian 71.1% | HS 578T breast 90.2% | NCI/ADR-RES ovarian 81.8%
active: MOLT-4 leukemia 9.97% | SR leukemia 2.43%

CCOC(=O)c1c(Nc2nc3ccccc3s2)sc2c1CCC(=O)C2
inactive: SK-MEL-2 melanoma 103% | EKVX NSCLC 42.8% | SN12C renal 36.8% | UO-31 renal 52.7% | TK-10 renal 29.1% | ACHN renal 29.9% | CAKI-1 renal 42.8% | A498 renal 59.1% | CCRF-CEM leukemia 16.9% | MOLT-4 leukemia 20.8% | RPMI-8226 leukemia 12.7% | OVCAR-8 ovarian 27.2% | OVCAR-5 ovarian 86.7% | SK-OV-3 ovarian 99.5% | IGROV1 ovarian 44.7% | OVCAR-3 ovarian 49.7% | HS 578T breast 41.1% | NCI/ADR-RES ovarian 87.3%
active: SR leukemia 0.365% | OVCAR-4 ovarian 8.06%

Cc1ccccc1NC(=O)Cn1cc(CN2CCN(c3ccnc4cc(Cl)ccc34)CC2)nn1
inactive: SK-MEL-2 melanoma 110% | EKVX NSCLC 97.1% | SN12C renal 94.7% | UO-31 renal 71.1% | TK-10 renal 102% | ACHN renal 95% | CAKI-1 renal 80.3% | A498 renal 84.8% | MOLT-4 leukemia 45.3% | SR leukemia 86.8% | RPMI-8226 leukemia 79.7% | OVCAR-8 ovarian 103% | OVCAR-5 ovarian 103% | OVCAR-4 ovarian 94% | SK-OV-3 ovarian 95.6% | IGROV1 ovarian 99.8% | OVCAR-3 ovarian 105% | HS 578T breast 85.5% | NCI/ADR-RES ovarian 99.1%
active: CCRF-CEM leukemia -33.5%

CN1CCN(Cc2ccc(NC(=O)c3cncc(C#Cc4cnc(N)c5ccc(C#N)cc45)c3)cc2C(F)(F)F)CC1
active: SK-MEL-2 melanoma -62% | SN12C renal -81.1% | UO-31 renal -78.4% | TK-10 renal -2.47% | ACHN renal -92.5% | CAKI-1 renal -51.5% | A498 renal -29.8% | CCRF-CEM leukemia 3.96% | MOLT-4 leukemia 2.26% | RPMI-8226 leukemia -25.3% | OVCAR-8 ovarian -68.4% | OVCAR-5 ovarian -79.6% | OVCAR-4 ovarian -56.8% | SK-OV-3 ovarian -4.83% | IGROV1 ovarian -64.1% | OVCAR-3 ovarian 3.19% | HS 578T breast -32.1% | NCI/ADR-RES ovarian -13.6%
inactive: EKVX NSCLC 43.4% | SR leukemia 20%
